In the library only some 2.6% were active in any assay of this set; here they are far more common.
Cruzain inh noDet = blocks cruzain activity in detergent-free assay; P25779; purified cruzain, Z-FR-AMC fluorescence, no detergent; Potency, µM, for inactives: max response, negative = inhibition, hits mostly inhibitors; 200,000 compounds, 2.3% hits; AID 1476;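 also: plate controls were enzyme without inhibitor for no effect and buffer without enzyme for full effect; nearly all actives have a fitted effect of over 40% in size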
Target sequence (P25779 123-467 limits assumed): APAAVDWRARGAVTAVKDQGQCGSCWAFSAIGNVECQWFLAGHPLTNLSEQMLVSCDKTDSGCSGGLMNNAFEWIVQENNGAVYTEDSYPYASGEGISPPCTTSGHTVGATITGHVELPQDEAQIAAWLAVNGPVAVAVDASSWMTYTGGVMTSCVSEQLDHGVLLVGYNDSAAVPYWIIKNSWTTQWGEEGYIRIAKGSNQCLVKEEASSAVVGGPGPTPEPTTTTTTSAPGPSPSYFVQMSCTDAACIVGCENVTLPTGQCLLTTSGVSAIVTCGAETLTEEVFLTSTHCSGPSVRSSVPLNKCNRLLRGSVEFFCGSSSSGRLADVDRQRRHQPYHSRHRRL
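Purified cruzain at 1.5 nM, pre-incubated 15 min with compound at room temperature in 100 mM sodium acetate pH 5.5, 5 mM DTT, 0.00005% Triton X-100. Reaction started with 2 uM Z-FR-AMC; AMC fluorescence increase over 60 s gives rate.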
Cruzain inh Det = blocks cruzain activity in presence of Triton detergent; P25779; 200,000 compounds, 0.43% hits; AID 1478; purified cruzain, Z-FR-AMC fluorescence, 0.01% Triton; Potency, µM, without a hit: max response, negative = inhibition, actives largely listed as inhibitors;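 also: plate controls were neutral wells for no effect and buffer without enzyme for full effect; nearly all actives have a fitted effect of over 40% in size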
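Read-out: AMC fluorescence (360 nm excitation, 450 nm emission), four reads over 2 min, first-to-third difference used. Conditions: cruzain 1.5 nM, Z-FR-AMC 2 uM, pH 5.5 acetate, 5 mM DTT, 0.01% Triton X-100.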
Papain counter = papain (Carica papaya) inhibition counter-screen. shares compounds with Cruzain inh Det. purified papain, Z-FR-AMC fluorescence cleavage. Potency, µM, inactives show max response, negative = inhibition, usual class: inhibitors. 410 compounds, 41% hits;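 also: 0% = no-compound wells and -100% = no-enzyme wells; nearly all actives have a fitted effect of over 35% in size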
Active calls of the source: *; ? = inconclusive; . = no result shown. Calls follow the shape of the dose curve; as a rule, active = well fitted curve in the direction sought with a large enough effect; inconclusive = small, poorly fitted or top-dose-only effect, or another doubt; inactive = no such curve, though single readings can be large; an effect the other way counts as inactive or inconclusive. Potency is read from the fitted curve at half-maximal effect.

SMILES | Cruzain inh noDet | Cruzain inh Det | Papain counter
COc1ccccc1N1CCN(c2cc(=O)n(-c3ccc(Br)cc3)c(=O)[nH]2)CC1 | ? | 2% | .
Cc1sc(NC(=O)c2cc(-c3ccccc3)nc3ccccc23)c(C(N)=O)c1C | -10% | -4% | .
CC(/C=N/NC(=S)Nc1cccc(S(=O)(=O)N(C)C)c1)c1ccccc1 (stereo unspecified) | -28% | -3% | .
COc1ccc(OC)c(C(=O)COC(=O)CNC(=O)C2CCCCC2)c1 | 5µM* | 4.5µM* | -15%
Cc1ccc(-c2c3c(nc4sc(C(N)=O)c(N)c24)CCC3)cc1 | -3% | -10% | .
COc1cc(-c2c(C#N)c(N)nc(SCc3ccncc3)c2C#N)cc(OC)c1OC | 0% | -1% | .
CC1(C)Cc2c(C#N)c(N3CCN(C(=O)c4ccccc4)CC3)nc(-c3ccco3)c2CS1 | 25µM* | 28µM* | 7.9µM*
O=C(NCCc1nc2ccccc2[nH]1)c1cc([N+](=O)[O-])cc([N+](=O)[O-])c1 | -4% | 3.5µM* | 5%
Cc1ccc(C)c(N2CCN(S(=O)(=O)c3ccc4[nH]c(=O)c(=O)[nH]c4c3)CC2)c1 | 19% | -2% | .
O=C1NN(c2ccc(Cl)c(Cl)c2)C(=O)/C1=C/c1cccc(OC(=O)c2cccs2)c1 | 7% | 20µM* | 18µM*
COc1ccc(/C=C/C(=O)Nc2ccc(-n3nncc3-c3ccccc3)cc2)cc1OC | 16µM* | 3.2µM* | -14%
CN(C)S(=O)(=O)c1ccc(C(=O)Nc2nnc(Cc3ccccc3)s2)cc1 | -24% | 3% | .
COc1ccc(/C=C/C(=O)Nc2ccc(-n3nncc3-c3ccc(Br)cc3)cc2)cc1OC | . | . | -20%
CCCCCCCCCCCCCCC/C=C/[C@@H](O)[C@H](NC(=O)CCCCCCCCCCCCC)OC (tested in a mixture with another compound) | 2% | 3% | .
N#CC1=C(N)OC2=C(CCC/C2=C/c2ccoc2)C1c1ccoc1 (stereo unspecified) | 23% | -10% | .
COc1ccc(-c2nc(C#N)c(NCCCN3CCOCC3)o2)cc1 | -13% | 20µM* | 4µM*
O=C(CNC(=O)C1CCCCC1)OCc1ccccc1 | . | . | -32%
CCOC(=O)c1sc(NC(=O)Nc2ccc(Cl)cc2)cc1C | -8% | -2% | .
CCCOc1ccc(Oc2cc(C)nc(SC)n2)nn1 | -3% | 3% | .
COc1ccc(Cn2nnnc2C(c2ccccc2Cl)N2CCN(C)CC2)cc1 (stereo unspecified) | -1% | -3% | .
COc1ccc(C(=O)C(C)OC(=O)CNC(=O)C2CCCCC2)cc1 (stereo unspecified) | . | . | 11µM*
Cc1ccc2[nH]c(=O)c(CN(CCO)Cc3nnnn3Cc3ccco3)cc2c1 | . | . | 1%
O=C(N/N=C\c1ccccc1O)c1ccccc1O | 32µM* | -10% | 7%
COCc1cc(=O)[nH]c(Sc2c(-c3ccccc3)c3ccc(Cl)cc3[nH]c2=O)n1 | ? | -2% | .
CCn1c(=O)c2sccc2n2c(CCCC(=O)Nc3ccc(Oc4ccccc4)cc3)nnc12 | ? | -2% | .
SMILES | Cruzain inh noDet | Cruzain inh Det | Papain counter
O=C(Nc1nccs1)c1cn(-c2ccccc2)nc1-c1ccccc1 | -7% | -1% | .
O=C(OCC1OC(n2ccc(=O)[nH]c2=O)C(O)C1OC(=O)c1ccccc1)c1ccccc1 (stereo unspecified) | 0% | 0% | .
CC(C)n1c(-c2ccc(C(C)(C)C)cc2)n[nH]c1=S | 4% | -7% | .
CC1=C(c2ccc(C(C)C)cc2)S(=O)(=O)N=C1N1CCN(c2ccc(F)cc2)CC1 | 16% | -4% | .
CCN(c1ccccc1)S(=O)(=O)c1cc(C(=O)Oc2ccc3c(C)cc(=O)oc3c2)ccc1C | -12% | -1% | .
CCOC(=O)c1sc(-c2ccccc2)cc1N | -8% | -12% | .
Cc1ccc(C)c(NC(=O)CSc2nnc([C@@H](N)Cc3c[nH]c4ccccc34)o2)c1 | 25µM* | ? | .
CN(Cc1nc2ccccc2c(=O)[nH]1)C(=O)c1ccc(S(=O)(=O)N(C)C)cc1 | 1% | 3% | .
CC(C)(C)c1ccc(S(=O)(=O)N2CCCCC2C(=O)NCc2ccccn2)cc1 (stereo unspecified) | ? | -1% | .
O=C(CC1Sc2ccccc2NC1=O)OCC(=O)N1CCc2ccccc21 (stereo unspecified) | ? | -7% | .
Cc1cc(Nc2cccc(Cl)n2)n(-c2ccccc2)n1 | -5% | -7% | .
O=C(CNC(=O)c1ccccc1)OCC(=O)c1ccccc1 | . | . | -25%
COc1cc2c(cc1NC(=O)COC(=O)[C@@H](NS(=O)(=O)c1ccccc1)C(C)C)oc1ccccc12 | ? | -2% | .
CCOc1ccc(CN2C(=O)c3ccccc3Sc3ccc(C(=O)NCc4ccc(C)cc4)cc32)cc1 | 10µM* | -1% | 8%
N#Cc1nc(Nc2cccc(Br)c2)nc(NC2CCCC2)n1 | . | . | 1.3µM*
COc1ccc(OCCn2c(CCNC(=O)C3CCCCC3)nc3ccccc32)cc1 | . | . | -17%
COc1cccc(NC=C2C(=O)OC3(CCCCC3)OC2=O)c1 | -19% | -5% | .
COc1cc(OC)c(-c2nn3c(-c4n[nH]c5c4CCC5)nnc3s2)cc1OC | . | . | 2%
CCn1nnc(NC(=O)c2cccc(-c3cc4ccccc4oc3=O)c2)n1 | 1% | -2% | .
CCOc1ccc(CN2C(=O)c3ccccc3Sc3ccc(C(=O)NCCc4ccccc4)cc32)cc1 | ? | -6% | .
CNc1oc(Cc2ccccc2)nc1S(=O)(=O)c1ccccc1 | 3.2µM* | 3.2µM* | 28µM*
COc1ccccc1NC(=O)c1sc2ncn(Cc3ccc(C)cc3)c(=O)c2c1C | -9% | 7% | .
O=C(NC1CCCC1)c1ccc2nc(-c3ccco3)c(-c3ccco3)nc2c1 | 5µM* | 14µM* | 14µM*
Cc1sc2nc(CN3CCOCC3)nc(N3CCOCC3)c2c1C | -2% | -3% | .
